Potency and affinity values are given separately. Active and inactive are the calls of the source. Entries that show only a call come without a potency. No cut-off is given here; in the data, nearly all actives have IC50 up to about 0.91 µM.

Here are results for 25 compounds from PubChem BioAssay.

Chain of Calcium-dependent protein kinase 4 (Plasmodium falciparum (isolate 3D7)) (Q8IBS5 whole entry, looked up): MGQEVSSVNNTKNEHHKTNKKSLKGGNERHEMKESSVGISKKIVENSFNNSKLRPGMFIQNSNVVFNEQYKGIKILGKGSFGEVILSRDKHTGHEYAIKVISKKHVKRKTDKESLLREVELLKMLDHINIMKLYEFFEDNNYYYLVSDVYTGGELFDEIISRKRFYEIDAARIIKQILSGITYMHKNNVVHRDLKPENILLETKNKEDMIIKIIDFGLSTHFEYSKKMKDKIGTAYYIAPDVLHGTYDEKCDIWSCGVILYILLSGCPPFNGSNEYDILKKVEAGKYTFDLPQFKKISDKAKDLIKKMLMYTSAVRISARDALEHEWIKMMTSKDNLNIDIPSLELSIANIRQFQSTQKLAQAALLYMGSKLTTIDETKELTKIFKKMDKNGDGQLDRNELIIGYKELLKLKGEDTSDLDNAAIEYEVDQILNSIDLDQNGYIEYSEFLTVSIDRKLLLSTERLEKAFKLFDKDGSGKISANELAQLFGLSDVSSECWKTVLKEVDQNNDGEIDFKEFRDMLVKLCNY

The assay concerns the target Calcium-dependent protein kinase 4 (Plasmodium falciparum (isolate 3D7)) (UniProt Q8IBS5). The assay is described as follows: PfCDPK4 kinase inhibitors, biochemical, TCAMS library (AID 1159588). The conditions noted are these: recombinant PfCDPK4, Kinase-Glo ATP depletion luminescence. For orientation: In Kinase-Glo more light means more ATP remaining.
`CC(Cc1ccc(CNC(=O)NCc2ccc(CC(C)NCCc3cccc(Cl)c3)cc2)cc1)NCCc1cccc(Cl)c1` (stereo not given): the outcome was inactive. As for `CCCCCCN1CCC(NCc2cccc(C#N)c2)CC1`, the result was inactive. To `O=C(Nc1cccc(CN2CCCN(Cc3cccc(O)c3)CC2)c1)c1ccc(-c2ccccc2)cc1` belongs “inactive”; to `FC(F)(F)c1ccc2nc(-c3ccc(-c4cccc(CNCCc5cccnc5)c4)s3)[nH]c2c1`, “inactive”. To `CCCCCCCNC(=O)NCC1CCCN(CCCCCNC(=O)/C=C/c2ccc(Cl)c(Cl)c2)C1` (stereo not given) belongs “inactive”.

Take `CC1CCc2c(C(=O)Nc3c(F)cc(F)cc3Br)csc2C1` (stereo not given): the outcome was inactive.

Turning to `CC(C)COc1ccc(Cl)cc1Cc1ccc(-c2nc3ccc(CCN(C)C)cc3[nH]2)o1`, the outcome was inactive. As to `CCOc1ccc(C2CCN(CCCCNC(=O)c3ccc(NC(=O)c4ccc(Cl)cc4)cc3)CC2)c(OCC)c1`, the result was inactive. To `O=C(N[C@@H](CC1CCCCC1)C(=O)NC1CCCc2ccccc21)c1ccc(O)c(-c2ccc(Cl)c(Cl)c2)c1` (stereo not given in full) belongs “inactive”; to `CCOC(=O)c1ccc(-c2cnoc2-c2cc(CC)c(OC)cc2O)o1`, “inactive”; to `Cc1ccc2cc(NC(=O)c3cccc(C(=O)Nc4ccc5nc(C)ccc5c4)n3)ccc2n1`, “inactive”. With `CC1CC(NCCCNc2cc(=O)c3ccccc3[nH]2)c2c(Cl)c(Cl)cc(Cl)c21` (stereo not given), the outcome was inactive.

Turning to `N#Cc1ccc2c(c1)CCN(CCCn1c(-c3ccc4ccccc4c3)nc3ccncc31)CC2`, the result was inactive. To `O=C(Nc1ccc2nc3n(c(=O)c2c1)CCCCC3)C(=O)N1CCN(c2ccc(F)cc2)CC1` belongs “inactive”; to `COc1ccc2nccc(N3CCN(CCNCc4ccc5c(n4)NC(=O)CS5)CC3)c2n1`, “inactive”. Under `COc1ccc(NC(=O)Nc2ccc(-c3ccncc3)c(C(F)(F)F)c2)cc1N1CCN(C)CC1` stands “inactive”. To `O=S(=O)(NCCN1CCCC1)c1cccc(-c2ccc(CNCc3ccc(F)cc3)cc2)c1` belongs “inactive”; to `O=C(NC1CC1)c1ccc(N2CCOc3ccc(Cl)cc32)s1`, “inactive”. In the case of `CCOc1cc(Cc2cnc(N)nc2N)cc(OCC)c1OCCCCC(=O)OC`, the result was inactive. Under `Clc1ccc(-c2ccc(C=NNc3nc(Nc4ccccc4)nc(Nc4ccccc4)n3)o2)cc1Cl` stands “inactive”; under `CCOC(=O)CNC(=O)N(CCN(Cc1ccccc1)C(=O)NCC(=O)OCC)Cc1ccccc1`, “inactive”. In the case of `CCN(CC)CCN(Cc1ccc(-c2ccc(C(F)(F)F)s2)cc1)C(=O)Cn1c(CCc2cccc(F)c2F)nc(=O)c2ccccc21`, the outcome was inactive.

Take `O=C(Nc1cccc(-c2ccc(CN3CCNCC3)cc2)c1)c1cccc(Cl)c1`: the outcome was inactive. Under `Cc1cccc(Cn2c(Cc3ccccc3)nnc2Sc2ccc([N+](=O)[O-])c(C#N)c2)c1` stands “inactive”; under `COc1cc(-c2ccc(-c3cnc(N)nc3OC)[nH]2)cc(OC)c1OC`, “inactive”.
